Source: PubChem BioAssay AID1159580 (chemical genetic matrix, 2015)
Values joined by “and” are separate entries in the source; they are usually repeats but may differ in a detail not shown here. Equal entries are not always repeated. The whole screen tested about 5,500 compounds, of which about 2,000 (36%) were called active. Another 18% or so got no clear call; they are omitted. No stated cut-off is given here; in the data, active means normalized growth mostly below about 0.91 (no sharp cut-off); inconclusive means no clear call, values can overlap the other calls; inactive means mostly above about 0.92. The list shows a part of the results.

Test: chemical genetic growth profiling, strain panel (AID 1159580);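 further: tested at 20 µM; growth read once vehicle control cultures reached saturation at 30 °C; 1 = growth at the plate median or of vehicle wells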
Conditions: S. cerevisiae deletion strains, growth OD

Measured: normalized growth

NCC(=O)c1ccccc1
inactive: locus YAL013W, strain DEP1, stronger effect = lower value 1.02 | locus YAL021C, strain ccr4, stronger effect = lower value 1.02 | locus YAL026C, strain drs2, stronger effect = lower value 1.01 | locus YAL030W, strain snc1, stronger effect = lower value 1 | locus YBL061C, strain skt5, stronger effect = lower value 0.995 | locus YBR009C, strain hhf1, stronger effect = lower value 0.999 | locus YBR021W, strain FUR4, stronger effect = lower value 1.02 | locus YBR023C, strain chs3, stronger effect = lower value 1 | locus YBR171W, strain sec66, stronger effect = lower value 1 | locus YBR229C, strain ROT2, stronger effect = lower value 1.01 | locus YBR231C, strain swc5, stronger effect = lower value 0.998 | locus YBR279W, strain paf1, stronger effect = lower value 1.01 | locus YCL011C, strain gbp2, stronger effect = lower value 1.01 | locus YCL016C, strain dcc1, stronger effect = lower value 1 | locus YCL029C, strain bik1, stronger effect = lower value 0.998 | locus YCL061C, strain MRC1, stronger effect = lower value 0.996 | locus YCL069W, strain vba3, stronger effect = lower value 0.997 | locus YCR088W, strain abp1, stronger effect = lower value 1 | locus YDL005C, strain med2, stronger effect = lower value 0.984 | locus YDL035C, strain GPR1, stronger effect = lower value 1.02 | locus YDL040C, strain nat1, stronger effect = lower value 1 | locus YDL074C, strain BRE1, stronger effect = lower value 1.06 | locus YDL101C, strain DUN1, stronger effect = lower value 1.02 | locus YDL134C, strain PPH21, stronger effect = lower value 1.02 | locus YDL185W, strain tfp1, stronger effect = lower value 0.996 | locus YDL192W, strain arf1, stronger effect = lower value 0.997 | locus YDR001C, strain nth1, stronger effect = lower value 1.01 | locus YDR069C, strain doa4, stronger effect = lower value 1.02 | locus YDR101C, strain arx1, stronger effect = lower value 0.983 | locus YDR137W, strain rgp1, stronger effect = lower value 1.01 | locus YDR150W, strain NUM1, stronger effect = lower value 1.03 | locus YDR159W, strain sac3, stronger effect = lower value 0.993 | locus YDR162C, strain NBP2, stronger effect = lower value 1.04 | locus YDR195W, strain ref2 0.976 | locus YDR297W, strain sur2, stronger effect = lower value 0.989 | locus YDR318W, strain mcm21, stronger effect = lower value 0.982 | locus YDR334W, strain swr1, stronger effect = lower value 0.999 | locus YDR335W, strain msn5, stronger effect = lower value 1.01 | locus YDR388W, stronger effect = lower value 0.991 | locus YDR392W, strain spt3, stronger effect = lower value 1.02 | locus YDR502C, strain sam2, stronger effect = lower value 0.988 | locus YEL003W, strain gim4, stronger effect = lower value 1 | locus YEL037C, strain rad23, stronger effect = lower value 1 | locus YEL061C, strain CIN8 (second series), stronger effect = lower value 1.02 | locus YEL061C, strain CIN8, stronger effect = lower value 1.01 | locus YER015W, strain faa2, stronger effect = lower value 1 | locus YER016W, strain bim1, stronger effect = lower value 0.987 | locus YER110C, stronger effect = lower value 0.996 | locus YER111C, strain swi4, stronger effect = lower value 0.992 | locus YER155C, strain BEM2 (second series), stronger effect = lower value 1 | locus YER155C, strain BEM2, stronger effect = lower value 1.01 | locus YER167W, strain BCK2, stronger effect = lower value 1.02 | locus YFR010W, strain ubp6, stronger effect = lower value 0.999 | locus YGL078C, strain dbp3, stronger effect = lower value 0.994 | locus YGL086W, strain mad1, stronger effect = lower value 1 | locus YGL167C, strain pmr1, stronger effect = lower value 0.997 | locus YGL173C, strain kem1, stronger effect = lower value 0.998 | locus YGL227W, strain vid30, stronger effect = lower value 1.01 | locus YGL240W, strain doc1, stronger effect = lower value 1.02 | locus YGL248W, strain PDE1, stronger effect = lower value 1.02 | locus YGL253W, strain hxk2, stronger effect = lower value 1.02 | locus YGR078C, strain PAC10, stronger effect = lower value 1.02 | locus YGR135W, strain pre9, stronger effect = lower value 0.994 | locus YGR229C, strain SMI1, stronger effect = lower value 1.03 | locus YGR252W, strain gcn5, stronger effect = lower value 0.964 | locus YHR013C, strain ard1, stronger effect = lower value 0.979 | locus YHR027C, strain rpn1, stronger effect = lower value 1.02 | locus YHR030C, strain SLT2, stronger effect = lower value 1.01 and 1.02 | locus YHR079C, strain IRE1 (second series), stronger effect = lower value 0.996 | locus YHR079C, strain IRE1, stronger effect = lower value 1.03 | locus YHR094C, strain hxt1, stronger effect = lower value 0.988 | locus YHR129C, strain ARP1, stronger effect = lower value 1.01 | locus YHR142W, strain chs7, stronger effect = lower value 1.01 | locus YHR200W, strain rpn10, stronger effect = lower value 0.988 | locus YIL066C, strain RNR3, stronger effect = lower value 1.02 | locus YIL073C, strain SPO22, stronger effect = lower value 0.951 | locus YIL125W, strain kgd1, stronger effect = lower value 1 | locus YIR030C, strain dcg1, stronger effect = lower value 0.992 | locus YJL092W, strain hpr5, stronger effect = lower value 1 | locus YJL095W, strain BCK1 (second series), stronger effect = lower value 0.999 | locus YJL095W, strain BCK1, stronger effect = lower value 1.05 and 1.03 | locus YJL115W, strain asf1, stronger effect = lower value 1 | locus YJL129C, strain trk1, stronger effect = lower value 1 | locus YJL134W, strain LCB3, stronger effect = lower value 1.01 | locus YJL154C, strain vps35, stronger effect = lower value 1 | locus YJL164C, strain tpk1, stronger effect = lower value 0.996 | locus YJL166W, strain qcr8, stronger effect = lower value 1.02 | locus YJL168C, strain set2, stronger effect = lower value 0.994 | locus YJL187C, strain SWE1 (second series), stronger effect = lower value 1.02 | locus YJR043C, strain POL32, stronger effect = lower value 1 | locus YJR066W, strain TOR1, stronger effect = lower value 0.997
